“And” between values parts separate entries of the source, which are not always exact repeats. Equal entries are not always repeated. Compounds without any hit were thinned out: in the full panel of roughly 79,000, 15% have a hit. Values without a mark were called inactive. The source made the active and inactive calls. Rule as the data show it: active = growth inhibition above about 70%; inactive = the rest.
Columns and labels:
[1] = NCI Yeast Anticancer Drug Screen. Data for the rad50 strain (AID 155);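 also: 0% = growth of vehicle-only cultures of the same strain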; conditions: S. cerevisiae rad50 strain growth inhibition; at 50.0 µM; active compounds read high
Procedure, shortened: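 Compounds were tested on a yeast strain with an engineered DNA damage repair alteration; the reported value is growth inhibition normalised to vehicle treatment.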

[2] = NCI Yeast Anticancer Drug Screen. Data for the mec2-1 strain (AID 157); conditions: S. cerevisiae mec2-1 strain, at 50.0 µM, active compounds read high
Procedure, shortened: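 Using mec2-1 yeast: add compound, measure growth, express inhibition versus vehicle-treated cultures.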

[3] = NCI Yeast Anticancer Drug Screen. Data for the sgs1 mgt1 strain (AID 161);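 also: 0% = growth of cultures given vehicle only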; conditions: S. cerevisiae sgs1 mgt1 strain, at 50.0 µM, active compounds read high
Procedure, shortened: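 Compounds are added to genetically altered yeast, and growth is compared with cultures given vehicle alone to give percent inhibition.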

[4] = NCI Yeast Anticancer Drug Screen. Data for the cln2 rad14 strain (AID 165);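 also: 0% = growth equal to vehicle treated cultures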; conditions: S. cerevisiae cln2 rad14 strain, at 50.0 µM, active compounds read high
Procedure, shortened: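 Yeast strain cln2 rad14, bearing defects in cell cycle control and DNA repair, serves as the test system; values reflect growth inhibition compared with vehicle.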

[5] = NCI Yeast Anticancer Drug Screen. Data for the bub3 strain (AID 167); conditions: S. cerevisiae bub3 mutant strain, at 50.0 µM, active compounds read high
Procedure, shortened: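 Growth of a checkpoint-deficient yeast mutant is measured after compound exposure. Values represent inhibition relative to vehicle.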

[6] = NCI Yeast Anticancer Drug Screen. Data for the mlh1 rad18 strain (AID 175); conditions: S. cerevisiae mlh1 rad18 strain growth inhibition; at 50.0 µM; active compounds read high
Procedure, shortened: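 Steps: expose repair-defective yeast to compound; measure growth; express inhibition against vehicle-treated controls.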

Structure (SMILES) | growth inhibition [1] | growth inhibition [2] | growth inhibition [3] | growth inhibition [4] | growth inhibition [5] | growth inhibition [6]
Nc1ccccc1C(=O)Oc1ccccn1 | 7.45% | 8.9% | -0.8% | 13.6% | -8.85% | 6.35%
C(#CCN1CCCCCC1)CN1CCCCCC1 | 0.55% | -9.8% | 0.05% | -8.85% | -14.1% | -2.7%
CCC(CC)CNC(=O)C(C)Br (configuration not stated) | 2.05% | 1.85% | -1.95% | 3.05% | 7.2% | -3.65%
CC1OP(=S)(N2C(=O)c3ccccc3C2=O)OC2CCCCC12 (configuration not stated) | 11.8% | 15.6% | 4.4% | -26.4% | 10.2% | -5.9%
[Br][Ni][Br].c1ccc([PH+](CC[PH+](c2ccccc2)c2ccccc2)c2ccccc2)cc1 | -36.1% | -7.15% | -23.8% | 32.2% | 8.9% | 0.9%
CO[C@H]1Nc2c(ccc(C)c2O)C(=O)N2C=C(/C=C/C(N)=O)C[C@@H]12 | 89.2% (active) | 91.5% (active) | 90% (active) | 90.2% (active) | 90.3% (active) | 87.3% (active)
OC/C=C\c1ccc2c(c1)OCO2 | -19.2% | 14.2% | 17.2% | -9% | -58.5% | -32.5%
COC1/C=C/C=C(/C)Cc2cc(O)c(Cl)c(c2)N(C)C(=O)CC(OC(=O)C(C)C)C2(C)OC2C(C)C2CC1(O)NC(=O)O2 (configuration not stated) | -9.05% | -11.2% | -15.8% | -9.15% | -6.2% | -53%
CSCCC(N)P(C)(=O)O (configuration not stated) | -16.4% | -37.5% | -15.7% | 1.5% | -46.1% | -17.5%
CC[As](CC)SCC1OC(OC(C)=O)C(OC(C)=O)C(OC(C)=O)C1OC(C)=O (configuration not stated) | 99.1% (active) | 98.5% (active) | 68.2% | 99.5% (active) | 65.8% | 98.9% (active)
N.N.N.N.N.O=C([O-])CCl.[Co+3].[O-][Cl+3]([O-])([O-])[O-] | -21.4% | -7.45% | -33.5% | -0.1% | -16.6% | -31.4%
COC(=O)C1(C(=O)OC)ON1C(C)(C)C (configuration not stated) | -48.5% | -17.6% | -17.6% | -57.8% | -5% | -11.6%
CCCCOc1ccc([As](=O)(O)O)cc1 | -17.4% | -10.2% | 4.3% | -19.2% | 16.1% | 5.65%
CC12CC3CC(C1)CC(N=[N+]=[N-])(C3)C2 | -16.4% | -1.3% | -2.65% | 1.3% | -0.95% | -2.6%
O=C(O)CCC(=O)O.[Ni] | -29.1% | -17.1% | -27% | -36.5% | -31.2% | -18.3%
O=C1CCCC2C3CC(CN12)C1CCCCN1C3 (configuration not stated) | 9.85% and 15.7% | -18.3% and -13.9% | -3.4% and 6.75% | 9.05% and 21.3% | -11.8% and 26.9% | -29.3% and 32.3%
CC1OC(O[C@@H]2C=C3CC[C@@H]4[C@H](CC[C@]5(C)[C@@H](c6ccc(=O)oc6)CC[C@]45O)[C@@]3(C)CC2)C(O)C(O)C1O (some centres not stated) | 2.85% | -37.5% | -25% | 13.1% | -15.9% | 4.7%
COc1ccc(/C=C\c2cc(OC)c(OC)c(OC)c2)cc1OC(=O)CCC(=O)O | -13.1% | -12.3% | 8.7% | 24.1% | 14.2% | -27.1%
COc1cccc(NC2=NCCO2)c1 | -17.1% | -1.2% | -5.95% | 3.8% | -2.2% | -12.2%
COC(=O)c1ccccc1NC(=O)C(=O)CC(=O)CC(c1ccccc1)c1c(O)c2ccccc2oc1=O (configuration not stated) | -15.7% | -3.5% | 15.9% | 11.3% | 24.9% | 21.2%
CCCCCCCCCCNP(=S)(NCCCCCCCCCC)c1ccccc1 | 26.8% | 4.7% | 27.9% | -19.8% | -14.8% | 2.6%
O=[N+]([O-])c1ccc(/C=C/C=C\c2ccc(S(=O)(=O)F)cc2Cl)cc1 | 2.55% | 25.2% | 16% | 1.85% | 10.2% | 16.3%
CCOC(=O)C1C(=O)CN2CCc3c([nH]c4ccccc34)C12C(=O)OCC (configuration not stated) | 21.2% | 15.3% | 31.6% | 15.6% | 1.95% | 24.4%
O=C1NC(=O)C(c2ccsc2)C(=O)N1 | -20.6% | -2.25% | -30.4% | -40.5% | 7.5% | 1.45%

Structure (SMILES) | growth inhibition [1] | growth inhibition [2] | growth inhibition [3] | growth inhibition [4] | growth inhibition [5] | growth inhibition [6]
CC1=CC2OC3CC(OC(=O)/C=C/C=C/C(OCCC4=CC(=O)OC4)C(C)O)C(C)(C2(CO)CC1)C31CO1 (configuration not stated) | 31.8% | -0.7% | 11.6% | 25.2% | 8.5% | -2.2%
CCN1C[C@]2(C)CC[C@H](O)C34C1C(C[C@@H]32)[C@@]1(O)CC[C@H]2C[C@@H]4[C@@H]1[C@H]2O | 19.4% | 1.15% | -1.45% | 23.8% | 6.7% | 31.2%
N#CCCCCCBr | 1.05% | -19.1% | 23% | 10.8% | 17.9% | 19.4%
CC[CH2][Sn](=[O])[c]1ccccc1 | 61.6% | 72% (active) | 57.1% | 42.3% | 50.6% | 78.2% (active)
CC[C@]12C=CCN3CC[C@@]4(c5ccc(OC)cc5N(C)[C@H]4[C@@](O)(C(=O)OC)[C@@H]1OC(C)=O)[C@@H]32 | 30.7% | -6.5% | 18.3% | 19.8% | 20.9% | 8.35%
CCCCSP(=S)(SCCCC)SCCCC | 36.6% | 15.1% | 38.5% | -20.2% | 10.1% | 42%
[Cl][Cd][Cl] | 54.5% | 25.5% | 2.6% | 35.5% | 13.2% | 2.15%
C[N+](C)(C)NP(=O)(N[N+](C)(C)C)Oc1ccccc1 | 28.4% | 15.2% | -10.7% | 20.8% | 1.05% | 28.1%
O.O=C(O)C(=O)O.[NH2-].[Zn] | -14.6% | 9.25% | -6.5% | 35.1% | -2.3% | -2.05%
C/C=C/c1cc2n(c1)C(=O)c1cc(OC3OC(C)C(NC)C(C)(O)C3O)c(C)c(O)c1NC2O (configuration not stated) | 20.9% | 1.1% | 20.8% | 2.75% | 14.2% | -47.4%
C[CH2][Sn]([CH2]C)([CH2]C(=O)OC)[CH2]C(=O)OC | 3.15% | 14.7% | 15.5% | 11.7% | 14.4% | -9.9%
CC1CC(C)(O)CC(C(O)CC2CC(=O)NC(=O)C2)C1=O (configuration not stated) | 55.9% | 51% | 48.2% | 56.1% | 67% | 68.2%
CC(N)C(O)c1ccc(O)cc1 (configuration not stated) | -14% | -12% | -21.1% | -4.95% | -39.2% | -44%
c1ccc(C(NC2=NCCO2)c2ccccc2)cc1 | -19% | -33% | -60.8% | -21.5% | -17.2% | -45.8%
COCCCNP(=O)(OC(C)C)OC(C)C | 0.75% | 0.85% | 8.6% | 5.8% | 9.2% | 14.8%
Oc1ccc(C(O)C2CCCCN2)cc1O (configuration not stated) | -10.5% | -20.9% | -0.25% | -17.9% | -16.8% | -0.45%
CN(C/C=C/CN(C)N=O)N=O | 10.1% | 2.05% | 3.75% | -16.9% | 20.4% | 1.05%
CCCCOC(=O)C(O)CF (configuration not stated) | -25.2% | -10.1% | -0.25% | 1.6% | 1.05% | -29.6%
O=P(Oc1ccccc1)(Oc1ccccc1)C(O)C(Cl)(Cl)Cl (configuration not stated) | 7.55% | -2.55% | -0.3% | 6.5% | 4% | 5.45%
Cc1cc(Cl)ccc1OC(C)C(=O)O (configuration not stated) | -2.05% | -15.2% | 0% | 15.3% | -12.7% | -7.55%
O=C(NCCN1CCOCC1)c1ccc2cc(C(=O)N3CC(CCl)c4ccc([N+](=O)[O-])cc43)[nH]c2c1 (configuration not stated) | 88.5% (active) | 92.2% (active) | 88% (active) | 88.8% (active) | 89.8% (active) | 89.9% (active)
c1cc[n+]2c3c(sc2c1)CCC3 | 9.75% | -8.2% | -5.25% | -4.15% | -6.7% | -26.8%
C/C(=N\N=C(N)N)C(CN1CCCCC1)C(c1ccccc1)c1c(O)c2ccccc2oc1=O (configuration not stated) | 13.7% | -2.6% | 10.6% | 24.4% | 28.9% | 16.9%

From PubChem BioAssay (NCI)
